Rows were chosen to be rich in hits. Some 6.6% of all compounds tested hit in one or more screens of this group.
KB-V1 cytotox: qHTS assay for MDR1-selective chemotherapeutics: Primary screen using the drug-selected MDR subline cells KB-V1 | 3.4% of 400,000 active | KB-V1 MDR cells viability, CellTiter-Glo, 72 h | AID 1347076, 2019 | Potency, µM (top dose mostly 46.1 µM), most hits filed as cytotoxic; note: nearly all actives have a fitted effect of over 60% in size
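qHTS viability screen in drug-selected KB-V1 MDR cells: 72 h compound treatment at 37 degrees C, ATP luminescence end point.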
KB-3-1 tox: qHTS assay for MDR1-selective chemotherapeutics: Primary screen using the parental adenocarcinoma cell KB-3-1 | KB-3-1 viability, CellTiter-Glo ATP luminescence, 72 h | Potency, µM (highest dose often 46.1 µM), usual class: cytotoxic | 1.4% of 400,000 active; note: nearly all actives have a fitted effect of over 60% in size
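Viability of parental KB-3-1 cells, measured by CellTiter-Glo luminescence, followed a 72 h incubation at 37 °C with pinned compounds in phenol-red-free DMEM containing 10% FBS.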
RGS4 inh: Inhibitors of Regulator of G Protein Signaling (RGS) 4: qHTS; Transcreener GDP fluorescence polarization, RGS4-accelerated GTP hydrolysis; 0.039% of 390,000 active; Potency, µM (series often up to 114 µM), usual class: inhibitors; Regulator of G-protein signaling 4 (Homo sapiens), P49798; AID 504845, 2011; note: nearly all actives have a fitted effect of over 75% in size
Target sequence (P49798 whole entry, looked up): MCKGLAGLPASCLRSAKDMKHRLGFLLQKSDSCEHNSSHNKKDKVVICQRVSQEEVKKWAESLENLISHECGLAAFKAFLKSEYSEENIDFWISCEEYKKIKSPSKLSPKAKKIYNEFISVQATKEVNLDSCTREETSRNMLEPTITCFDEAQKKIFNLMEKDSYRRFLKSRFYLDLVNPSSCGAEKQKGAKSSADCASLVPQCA
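MLSMR compounds (23 nl, pin-transferred) preincubated 10 min at room temperature with a 500nM (2x) first reagent, then RGS4 at 900nM (2x) plus Transcreener GDP mix added; fluorescence polarization (620/688 nm) read before and after 90 min at 30 °C.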
MCF10A rereplic: A quantitative high throughput screen for small molecules that induce DNA re-replication in MCF 10a normal breast cells | MCF 10A DNA re-replication, Hoechst nuclear intensity, 48 h | Potency, µM (titrated, usually from 46.1 µM), most hits filed as activators | 2.9% of 350,000 active | AID 624296, 2012; note: nearly all actives have a fitted effect of over 50% in size
PTAP TSG101 blk: qHTS Assay for Iinhibitors of HIV-1 Budding by Blocking the Interaction of PTAP/TSG101; Tumor susceptibility gene 101 protein (Homo sapiens), Q99816; Fluorescence polarization, FITC-PTAP peptide / Tsg101 binding; Potency, µM (highest dose often 115 µM), hits mostly inhibitors; 340,000 tested, under 10 active; active = well fitted inhibition curve with a large enough effect in the main read-out, with a control signal flat, not every such curve was filed as active; inconclusive = small, poorly fitted or top-dose-only effect, or effect the other way, or a change in a side signal; inactive = no such curve, though single readings can be large or run the other way
Target sequence (Q99816 whole entry, looked up): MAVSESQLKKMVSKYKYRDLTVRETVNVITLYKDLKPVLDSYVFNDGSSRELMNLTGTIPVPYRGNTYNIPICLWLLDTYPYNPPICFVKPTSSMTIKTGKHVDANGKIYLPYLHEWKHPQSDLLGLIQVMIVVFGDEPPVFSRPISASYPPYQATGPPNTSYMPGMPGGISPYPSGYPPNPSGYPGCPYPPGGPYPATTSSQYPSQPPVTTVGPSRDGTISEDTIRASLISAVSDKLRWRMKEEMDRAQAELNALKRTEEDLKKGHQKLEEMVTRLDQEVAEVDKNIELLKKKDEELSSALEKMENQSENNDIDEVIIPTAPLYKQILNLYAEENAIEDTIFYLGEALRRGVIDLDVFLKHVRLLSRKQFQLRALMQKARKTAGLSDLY
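Tsg101 binding domain (10 uM final) was mixed with compound and a FITC-labeled PTAP peptide (50 nM final) in HEPES pH 7.5 buffer with NaCl, Tween 20, EDTA and TCEP; fluorescence polarization was read after 20 min at r.t.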
SW480 rerep: A quantitative high throughput screen for small molecules that induce DNA re-replication in SW480 colon adenocarcinoma cells; SW480 DNA re-replication, Hoechst DNA content imaging, 48 h; Potency, µM (top dose mostly 46.1 µM), hits mostly activators; 1.8% of 340,000 active; AID 624297, 2012; note: nearly all actives have a fitted effect of over 55% in size
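Cells (250 per well) received 23 nL compound or DMSO by pin tool and were kept 48 hr at 37 C, 5% CO2. Nuclei were then stained with Hoechst for 40 min and scanned for DNA content.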
A number is an active result; . = inactive; ? = inconclusive; / = no result given; [ ] = dose if it differs, or a comment. Unless noted, calls come from the whole dose curve; as a rule, active = well fitted curve in the direction sought with a large enough effect; inconclusive = small, poorly fitted or top-dose-only effect, or another doubt; inactive = no such curve, though single readings can be large; an effect the other way counts as inactive or inconclusive.

SMILES	KB-V1 cytotox	KB-3-1 tox	RGS4 inh	MCF10A rereplic	PTAP TSG101 blk	SW480 rerep
CCC(=O)Nc1nn(C)c2nc3c(C)cccc3cc12	.	.	.	6.5µM	.	21µM
COc1cccc(/C=N/Nc2nc3ccccc3n3cnnc23)c1	.	.	.	.	.	.
O=C(Nc1nonc1NC(=O)c1cccs1)c1cccs1	10µM	?	.	.[9.22 µM]	.	.
COc1ccc2c(c1)CC(C(=O)Nc1cc(Cl)ccc1C)CO2 (stereo unspecified)	/	/	.	/	/	/
CCC1=Nc2cc(C(=O)NCCCOC)ccc2Sc2ccccc21	0.23µM	0.82µM	.[11.4 µM]	?	.	1.3µM
Cc1cccc(NC(=O)CSc2nc3n[nH]c(C)c3c(=N)n2-c2cccc(Cl)c2)c1	/	/	.	/	/	/
O=C(/C=C/c1ccc(Cl)cc1)NC(=S)Nc1ccc(CN2CCOCC2)cc1	.	.	.	20.6µM	.	.
COc1ccc(CCNC(=O)CCCCn2c(=O)c3ccccc3n(Cc3ccc(Cl)cc3)c2=O)cc1OC	.	.	.	/	/	/
N=c1c(C(=O)NCc2ccc(F)cc2)cc2c(=O)n3ccccc3nc2n1CC1CCCO1 (stereo unspecified)	.	.	.	?	.	2.9µM
Clc1ccc(Cn2c3c(c4ccccc42)CCc2cc4ccccc4nc2-3)cc1	.	.	.	/	/	/
CCn1c(SCCOc2ccc(Cl)cc2)nnc1-c1cccs1	9.2µM	.	.	.	.	.
CCN(CC)CCCNC(=O)CCCn1ncn2c(cc3occc32)c1=O	/	/	.	/	/	/
O=C(N/N=C/c1ccccc1Cl)c1[nH]c2ccc(Br)cc2c1-c1ccccc1	5.8µM	?	.	?	?	?
CCN(CC(=O)Nc1c(F)cccc1F)C(=O)C1CCN(c2ncnc3sc(C)c(C)c23)CC1	13µM	.	.	.	.	.
COc1ccc(C(=O)N[C@H](C(=O)NCCCn2nc(C)cc2C)C(C)C)cc1	15µM	.	.	.	.	.
Cc1nn2c(NCc3ccccn3)c3c(nc2c1-c1ccccc1)CCC3	9.2µM	?	.	.	.	?
CCC(C)(C)n1nnnc1C(c1cc2ccc(C)cc2[nH]c1=O)N(Cc1cccnc1)Cc1ccco1 (stereo unspecified)	20.6µM	.	.	?	.	?
Cc1ccc(C2=Nc3ccccc3N(CC(=O)Nc3ccccc3C)C(=O)C2)cc1C	.	.	.	/	/	/
Cc1cccc(N(CC(=O)NCCSCc2cccc(Cl)c2)S(=O)(=O)c2ccccc2)c1C	.	.	.	/	/	/
COc1ccccc1N1CCN(C(=O)CN(CCc2ccccc2)S(C)(=O)=O)CC1	9.2µM	.	.	.	.	.
O=C(OCC(=O)N1CCN(C(=O)c2ccco2)CC1)c1cc(-c2ccco2)nc2ccccc12	?	.	?	.	.	.
Cc1ccc(NC(=S)NC(NC(=O)c2ccccc2)C(Cl)(Cl)Cl)c(C)c1 (stereo unspecified)	16.4µM	?	?	?	.	.
CCc1ccc(NC(=O)N(Cc2ccco2)C(C)c2cccs2)cc1 (stereo unspecified)	20.6µM	?	.	?	.	.
COc1ccc(Cl)cc1C(=O)Nc1ccc([N+](=O)[O-])cc1Cl	.	.	.	/	/	/
CCN(CC)S(=O)(=O)c1ccc(C)c(C)c1	.	.	.	.	.	.
SMILES	KB-V1 cytotox	KB-3-1 tox	RGS4 inh	MCF10A rereplic	PTAP TSG101 blk	SW480 rerep
C=CCn1c(SCC(=O)N2CCOCC2)nc2sc(CC)cc2c1=O	4.61µM	.	.	.	.	.
COC(=O)c1ccc(NC(=O)CC2C(=O)N(c3cccc(C)c3)C(=O)N2C2CCCC2)cc1 (stereo unspecified)	/	/	.	/	/	/
CCOC(=O)c1c(CN2CCOCC2)oc2ccc(OC)cc12	16µM	.	.	.	.	.
O=C(Nc1ccc2nc(SCC(=O)N3CCCC3)sc2c1)c1cccc(F)c1	/	/	.	/	/	/
Cc1ccc(C(=O)COC(=O)CCC(=O)Nc2ccc(Oc3ccccc3)cc2)cc1	?	.	.	/	/	/
Cc1nc2ccc(S(=O)(=O)Nc3ccc(-c4nc5cccnc5s4)cc3)cc2s1	.	.	.	6.51µM	.	.
CCCN(c1ccccc1F)S(=O)(=O)c1ccc2c(c1)C(C)(C)C(=O)N2C	.	.	.	/	/	/
O=C(Cc1ccccc1)NCC(=O)OCC(=O)c1ccc2ccccc2c1	.	.	.	/	/	/
COc1ccc(S(=O)(=O)N2CCCC2CNC(=O)C(=O)NCc2cccs2)cc1 (stereo unspecified)	?	.	.	.	.	.
O=C(c1cn(CCOc2ccc(Cl)cc2)c2ccccc12)C1CCCCC1	.	.	.	/	/	/
COc1ccc(C(=O)C[n+]2cccc3cc(Cl)ccc32)cc1	.	?	/	/	/	/
O=[N+]([O-])c1ccccc1/C=C/c1ccnc2ccccc12	.	?	/	/	/	/
Oc1ccc(N2CCN(C(c3ccc(Cl)cc3)c3nnnn3Cc3ccc(F)cc3)CC2)cc1 (stereo unspecified)	.	?	.	/	/	/
CCCCCCCCCCCNC(=O)c1ccoc1C	.	.	?	26µM	.	.
Cc1nc(N)nc(N)c1-c1ccc(Cl)c(Cl)c1	.	?	.	.	.	.
O=C(NC(=S)NCc1ccc(F)cc1)c1ccccc1	21µM	.	.	.	.	?
CCc1nc(C)cn1S(=O)(=O)c1cc(F)ccc1OC	.	.	.	.	.	.
CSc1n[nH]c2nc3c(c(=O)n12)C1(CCCCC1)Cc1ccccc1-3	?	?	.	?	.	?
Cc1ccc(C)c(CN2C(=O)c3ccccc3S(=O)(=O)c3ccc(C(=O)N4CCCCC4)cc32)c1	/	/	.	/	/	/
CCOC(=O)c1cc2c(ccc3ccccc32)oc1=O	.	.	.	.	.	.
O=C(NC1CCCCC1)N1CCCC(c2nc(-c3ccc(S(=O)(=O)N4CCCC4)cc3)no2)C1 (stereo unspecified)	3.7µM	?	.	.	.	.
O=C(Cc1ccc(F)cc1)Nc1cccc2cccnc12	16µM	.	.	.	.	.
CCCCN(C)CCNC(=O)c1ccc(Cn2c(=O)[nH]c3cc(OC)c(OC)cc3c2=O)cc1	?	?	.	/	/	/
CCn1c(=O)cc(SCC(=O)NCc2ccccc2OC)c2ccccc21	?	?	.	/	/	/
COc1cc(C)c(C2NC(=O)c3ccccc3N2)cc1C (stereo unspecified)	?	2.6µM	.	7.3µM	.	7.3µM
CN1CCN(c2oc(-c3ccc(OCc4ccc(Cl)cc4)cc3)nc2C#N)CC1	.	.	.	/	/	/
Cc1ccc(C(=O)c2cnc3cc4c(cc3c2S(=O)(=O)c2ccccc2)OCCO4)cc1	16µM	?	.	?	.	?
CC(=O)NC12CC3CC(C1)CC(C(=O)Nc1ccc(C)c(S(=O)(=O)N4CCCCCC4)c1)(C3)C2	21µM	?	.	.	.	.

From PubChem BioAssay
